# Data: PubChem BioAssay AID1159580 (chemical genetic matrix, 2015)
# The whole screen tested about 5,500 compounds, of which about 2,000 (36%) were called active. About 18% were inconclusive and are not listed. Some of the results follow. A number with no mark means an inactive call. Cut-off read from the data, not from the text of the source: active = normalized growth mostly below about 0.91 (no sharp cut-off); inconclusive = no clear call, values can overlap the other calls; inactive = mostly above about 0.92.
# Experiment: chemical genetic growth profiling, strain panel (AID 1159580);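 note: tested at 20 µM; growth read once vehicle control cultures reached saturation at 30 °C; 1 = growth at the plate median or of vehicle wells; lower values mean less growth of the strain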
# Settings: S. cerevisiae deletion strains, growth OD
# [1] = locus YAL013W, strain DEP1, hits give low values
# [2] = locus YGR078C, strain PAC10, hits give low values
# [3] = locus YHR030C, strain SLT2, hits give low values
# [4] = locus YJR075W, strain HOC1, hits give low values
# [5] = locus YNL128W, strain TEP1, hits give low values
# [6] = locus YNL153C, strain GIM3, hits give low values
# [7] = locus YNL322C, strain KRE1, hits give low values
# [8] = locus YPL241C, strain CIN2, hits give low values
# [9] = locus YAL040C, strain CLN3, hits give low values
# [10] = locus YCL061C, strain MRC1 (second series), hits give low values
# [11] = locus YDR363W, strain ESC2, hits give low values
# [12] = locus YER002W, strain NOP16, hits give low values
# [13] = locus YHR079C, strain IRE1, hits give low values
# [14] = locus YJL095W, strain BCK1, hits give low values
# [15] = locus YJR066W, strain TOR1, hits give low values
# [16] = locus YLR113W, strain HOG1, hits give low values
# [17] = locus YNL175C, strain NOP13, hits give low values
# [18] = locus YNL183C, strain NPR1, hits give low values
# [19] = locus YNL197C, strain WHI3, hits give low values
# [20] = locus YNL224C, strain SQS1, hits give low values
# [21] = locus YOR083W, strain WHI5 (second series), hits give low values
# [22] = locus YOR231W, strain MKK1, hits give low values
# [23] = locus YPL256C, strain CLN2, hits give low values
structure (smiles),measurement,setting,value
Cc1cccc(C)c1N=C1SCCS1,normalized growth,[1],1
same,normalized growth,"locus YBR229C, strain ROT2, hits give low values",0.99
same,normalized growth,"locus YCL061C, strain MRC1, hits give low values",0.982
same,normalized growth,"locus YDL101C, strain DUN1, hits give low values",0.986
same,normalized growth,"locus YDL134C, strain PPH21, hits give low values",1.02
same,normalized growth,"locus YDR150W, strain NUM1, hits give low values",0.902
same,normalized growth,"locus YEL061C, strain CIN8, hits give low values",1.01
same,normalized growth,[2],0.99
same,normalized growth,"locus YGR229C, strain SMI1, hits give low values",0.997
same,normalized growth,[3],0.929
same,normalized growth,"locus YHR087W, strain rtc3, hits give low values",0.988
same,normalized growth,"locus YJR043C, strain POL32, hits give low values",0.995
same,normalized growth,[4],0.996
same,normalized growth,"locus YKL190W, strain CNB1, hits give low values",1
same,normalized growth,"locus YLR039C, strain RIC1, hits give low values",0.941
same,normalized growth,"locus YLR058C, strain SHM2 (second series), hits give low values",0.996
same,normalized growth,"locus YLR085C, strain ARP6, hits give low values",0.99
same,normalized growth,"locus YLR262C, strain YPT6, hits give low values",0.978
same,normalized growth,"locus YML094W, strain GIM5, hits give low values",0.978
same,normalized growth,"locus YMR219W, strain ESC1, hits give low values",0.996
same,normalized growth,"locus YMR263W, strain SAP30, hits give low values",0.934
same,normalized growth,"locus YMR307W, strain GAS1, hits give low values",0.93
same,normalized growth,[5],1
same,normalized growth,[6],0.966
same,normalized growth,"locus YNL298W, strain CLA4 (second series), hits give low values",0.99
same,normalized growth,[7],0.988
same,normalized growth,"locus YNR030W, strain Alg12, hits give low values",1
same,normalized growth,"locus YPL055C, strain LGE1, hits give low values",0.906
same,normalized growth,[8],0.865
same,normalized growth,"locus YPR135W, strain CTF4, hits give low values",0.887
CN(C)CCC(c1ccc(Cl)cc1)c1ccccn1 (stereo unspecified),normalized growth,[9],0.987
same,normalized growth,[10],0.999
same,normalized growth,[11],0.993
same,normalized growth,[12],0.987
same,normalized growth,[2],1.01
same,normalized growth,[3],0.962
same,normalized growth,[13],0.97
same,normalized growth,[14],0.999
same,normalized growth,[15],0.927
same,normalized growth,[4],0.991
same,normalized growth,[16],1.01
same,normalized growth,[6],0.998
same,normalized growth,[17],1
same,normalized growth,[18],0.941
same,normalized growth,[19],1.03
same,normalized growth,[20],1.01
same,normalized growth,[7],0.992
same,normalized growth,[21],1.01
same,normalized growth,[22],0.971
same,normalized growth,[8],0.998
same,normalized growth,[23],0.94
Cc1cccc(C)c1OCC(N)C(C)C (stereo unspecified),normalized growth,[1],1.01
same,normalized growth,[9],0.995
same,normalized growth,[10],1
same,normalized growth,[11],0.999
same,normalized growth,[12],0.998
same,normalized growth,[4],1.01
same,normalized growth,[5],0.988
same,normalized growth,[6],1.02
same,normalized growth,[17],1.02
same,normalized growth,[19],1
same,normalized growth,[20],0.998
same,normalized growth,[21],1
O=C(CC(=O)c1ccccc1)c1ccccc1,normalized growth,"locus YAL021C, strain ccr4, hits give low values",0.0705 (active)
same,normalized growth,"locus YAL026C, strain drs2, hits give low values",0.175 (active)
same,normalized growth,"locus YAL030W, strain snc1, hits give low values",0.318 (active)
same,normalized growth,"locus YBL061C, strain skt5, hits give low values",0.12 (active)
same,normalized growth,"locus YBR009C, strain hhf1, hits give low values",0.194 (active)
same,normalized growth,"locus YBR023C, strain chs3, hits give low values",0.211 (active)
same,normalized growth,"locus YBR171W, strain sec66, hits give low values",0.735 (active)
same,normalized growth,"locus YBR231C, strain swc5, hits give low values",0.177 (active)
same,normalized growth,"locus YBR279W, strain paf1, hits give low values",0.453 (active)
same,normalized growth,"locus YCL011C, strain gbp2, hits give low values",0.3 (active)
same,normalized growth,"locus YCL016C, strain dcc1, hits give low values",0.43 (active)
same,normalized growth,"locus YCL069W, strain vba3, hits give low values",0.362 (active)
same,normalized growth,"locus YCR088W, strain abp1, hits give low values",0.462 (active)
same,normalized growth,"locus YDL005C, strain med2, hits give low values",0.596 (active)
same,normalized growth,"locus YDL040C, strain nat1, hits give low values",0.698 (active)
same,normalized growth,"locus YDR001C, strain nth1, hits give low values",0.639 (active)
same,normalized growth,"locus YDR069C, strain doa4, hits give low values",0.0695 (active)
same,normalized growth,"locus YDR137W, strain rgp1, hits give low values",0.135 (active)
same,normalized growth,"locus YDR159W, strain sac3, hits give low values",0.541 (active)
same,normalized growth,"locus YDR195W, strain ref2",0.516 (active)
same,normalized growth,"locus YDR297W, strain sur2, hits give low values",0.192 (active)
same,normalized growth,"locus YDR334W, strain swr1, hits give low values",0.152 (active)
same,normalized growth,"locus YDR335W, strain msn5, hits give low values",0.227 (active)
same,normalized growth,"locus YDR392W, strain spt3, hits give low values",0.396 (active)
same,normalized growth,"locus YEL003W, strain gim4, hits give low values",0.379 (active)
same,normalized growth,"locus YEL037C, strain rad23, hits give low values",0.342 (active)
same,normalized growth,"locus YEL061C, strain CIN8 (second series), hits give low values",0.437 (active)
same,normalized growth,"locus YER015W, strain faa2, hits give low values",0.122 (active)
same,normalized growth,"locus YER016W, strain bim1, hits give low values",0.544 (active)
same,normalized growth,"locus YER111C, strain swi4, hits give low values",0.204 (active)
same,normalized growth,"locus YER155C, strain BEM2 (second series), hits give low values",0.381 (active)
same,normalized growth,"locus YFR010W, strain ubp6, hits give low values",0.171 (active)
same,normalized growth,"locus YGL167C, strain pmr1, hits give low values",0.166 (active)
same,normalized growth,"locus YGL173C, strain kem1, hits give low values",0.119 (active)
same,normalized growth,"locus YGL227W, strain vid30, hits give low values",0.725 (active)
same,normalized growth,"locus YGL240W, strain doc1, hits give low values",0.457 (active)
same,normalized growth,"locus YGL253W, strain hxk2, hits give low values",0.147 (active)
same,normalized growth,"locus YHR013C, strain ard1, hits give low values",0.14 (active)
same,normalized growth,"locus YHR027C, strain rpn1, hits give low values",0.0797 (active)
same,normalized growth,[3],0.515 (active)
same,normalized growth,[13],0.468 (active)
same,normalized growth,"locus YHR142W, strain chs7, hits give low values",0.171 (active)
same,normalized growth,"locus YJL092W, strain hpr5, hits give low values",0.432 (active)
same,normalized growth,"locus YJL095W, strain BCK1 (second series), hits give low values",0.108 (active)
same,normalized growth,[14],0.524 (active)
same,normalized growth,"locus YJL115W, strain asf1, hits give low values",0.546 (active)
same,normalized growth,"locus YJL129C, strain trk1, hits give low values",0.596 (active)
same,normalized growth,"locus YJL154C, strain vps35, hits give low values",0.237 (active)
same,normalized growth,"locus YJL164C, strain tpk1, hits give low values",0.154 (active)
same,normalized growth,"locus YJL166W, strain qcr8, hits give low values",0.16 (active)
same,normalized growth,[15],0.565 (active)
same,normalized growth,"locus YKL160W, strain elf1, hits give low values",0.578 (active)
same,normalized growth,"locus YKR026C, strain gcn3, hits give low values",0.685 (active)
same,normalized growth,"locus YKR091W, strain srl3, hits give low values",0.527 (active)
same,normalized growth,"locus YLL001W, strain dnm1, hits give low values",0.363 (active)
same,normalized growth,"locus YLL026W, hits give low values",0.373 (active)
same,normalized growth,"locus YLL041C, strain sdh2, hits give low values",0.328 (active)
same,normalized growth,"locus YLR027C, strain aat2, hits give low values",0.261 (active)
same,normalized growth,[16],0.348 (active)
same,normalized growth,"locus YLR221C, strain rsa3, hits give low values",0.284 (active)
same,normalized growth,"locus YLR258W, strain gsy2, hits give low values",0.234 (active)
same,normalized growth,"locus YLR262C, strain YPT6 (second series), hits give low values",0.101 (active)
same,normalized growth,"locus YLR320W, strain mms22, hits give low values",0.207 (active)
same,normalized growth,"locus YLR342W, strain FKS1, hits give low values",0.344 (active)
same,normalized growth,"locus YLR357W, strain rsc2, hits give low values",0.471 (active)
same,normalized growth,"locus YLR370C, strain arc18, hits give low values",0.147 (active)
same,normalized growth,"locus YLR384C, strain iki3, hits give low values",0.437 (active)
same,normalized growth,"locus YML120C, strain ndi1, hits give low values",0.498 (active)
same,normalized growth,"locus YMR058W, strain fet3, hits give low values",0.0728 (active)
same,normalized growth,"locus YMR125W, strain sto1, hits give low values",0.82 (active)
same,normalized growth,"locus YMR129W, hits give low values",0.393 (active)
same,normalized growth,"locus YMR205C, strain PFK2, hits give low values",0.242 (active)
same,normalized growth,"locus YMR231W, strain pep5, hits give low values",0.0832 (active)
same,normalized growth,"locus YNL071W, strain lat1, hits give low values",0.351 (active)
same,normalized growth,[18],0.517 (active)
same,normalized growth,"locus YNL209W, strain ssb2, hits give low values",0.0845 (active)
same,normalized growth,"locus YNL248C, strain rpa49, hits give low values",0.552 (active)
same,normalized growth,"locus YNL322C, strain KRE1 (second series), hits give low values",0.619 (active)
same,normalized growth,"locus YNR049C, strain mso1, hits give low values",0.434 (active)
same,normalized growth,"locus YOR001W, strain rrp6, hits give low values",0.45 (active)
same,normalized growth,"locus YOR070C, strain gyp1, hits give low values",0.575 (active)
same,normalized growth,"locus YOR080W, strain dia2, hits give low values",0.127 (active)
same,normalized growth,"locus YOR083W, strain WHI5, hits give low values",0.186 (active)
same,normalized growth,"locus YOR106W, strain vam3, hits give low values",0.0633 (active)
same,normalized growth,[22],0.497 (active)
same,normalized growth,"locus YOR265W, strain rbl2, hits give low values",0.179 (active)
same,normalized growth,"locus YOR270C, strain vph1, hits give low values",0.105 (active)
same,normalized growth,"locus YOR290C, strain snf2, hits give low values",0.391 (active)
same,normalized growth,"locus YPL051W, strain arl3, hits give low values",0.102 (active)
same,normalized growth,"locus YPL078C, strain atp4, hits give low values",0.414 (active)
same,normalized growth,"locus YPL106C, strain sse1, hits give low values",0.416 (active)
same,normalized growth,"locus YPL240C, strain hsp82, hits give low values",0.4 (active)
same,normalized growth,[23],0.57 (active)
